Results filed as inconclusive are left out. A call without a number means that no potency is given here. Calls of active or inactive are those of the source. Calls come from the whole dose curve; as a rule, active = well fitted curve in the direction sought with a large enough effect; inconclusive = small, poorly fitted or top-dose-only effect, or another doubt; inactive = no such curve, though single readings can be large; an effect the other way counts as inactive or inconclusive.

The target of assay [1] is Aldehyde dehydrogenase, mitochondrial (Homo sapiens) (UniProt P05091). As to the kind of experiment: qHTS for Inhibitors of the Aldehyde Dehydrogenase Family (ALDH2) Primary screen (AID 2061308). Note: nearly all actives have a fitted effect of over 55% in size. The conditions noted are these: ALDH2 enzyme inhibition qHTS, 1536-well; series mostly up to 56 µM. A general note: Quantitative high-throughput screening tests each substance at several concentrations.

Assay [2] deals with Retinaldehyde dehydrogenase 3 (Homo sapiens) (UniProt P47895). Put plainly: qHTS for Inhibitors of the Aldehyde Dehydrogenase Family (ALDH1A3) Primary screen (AID 2061315). The settings on record: ALDH inhibition qHTS; series mostly up to 56 µM.

Consider `c1nc(N2CCNCC2)c2cc(-c3ccc4c(c3)OCO4)ccc2n1`, for which the Potency entry in assay [1] and in assay [2] was “inactive” throughout.
Consider `Cc1cc(C)n2ncc(C(=O)NCc3ccccc3)c2n1`, for which the Potency result in assay [1] and in assay [2] was “inactive” throughout.
Consider `COc1ccc(N2C(=O)c3ccccc3C2=O)cc1`, for which the Potency result in assay [1] and in assay [2] was “inactive” throughout.
For `O=C(OCC#CCSc1nnc(-c2cccc3ccccc23)o1)c1ccc(SC(F)(F)F)cc1`, the Potency entry in assay [1] and in assay [2] was “inactive” throughout.
Consider `Cc1cc(C)nc(NC(=S)N2CCN(c3cccc(OC(F)F)c3)CC2)c1`, for which the Potency entry in assay [1] and in assay [2] was “inactive” each time.

(Values after PubChem BioAssay (NCATS).)
